According to PubChem BioAssay (Tox21):
Unmarked numbers belong to inactive results. Records with an inconclusive call do not appear. A call without a number means that no potency is given here. Activity calls are given as the source filed them. Unless noted, calls come from the whole dose curve; as a rule, active = well fitted curve in the direction sought with a large enough effect in the repeat runs; inconclusive = weak or mixed curves; inactive = no such curve, though single readings can be large; an effect the other way counts as inactive or inconclusive.

Target: Estrogen receptor (Homo sapiens) (UniProt P03372)
Sequence (P03372 whole entry, looked up): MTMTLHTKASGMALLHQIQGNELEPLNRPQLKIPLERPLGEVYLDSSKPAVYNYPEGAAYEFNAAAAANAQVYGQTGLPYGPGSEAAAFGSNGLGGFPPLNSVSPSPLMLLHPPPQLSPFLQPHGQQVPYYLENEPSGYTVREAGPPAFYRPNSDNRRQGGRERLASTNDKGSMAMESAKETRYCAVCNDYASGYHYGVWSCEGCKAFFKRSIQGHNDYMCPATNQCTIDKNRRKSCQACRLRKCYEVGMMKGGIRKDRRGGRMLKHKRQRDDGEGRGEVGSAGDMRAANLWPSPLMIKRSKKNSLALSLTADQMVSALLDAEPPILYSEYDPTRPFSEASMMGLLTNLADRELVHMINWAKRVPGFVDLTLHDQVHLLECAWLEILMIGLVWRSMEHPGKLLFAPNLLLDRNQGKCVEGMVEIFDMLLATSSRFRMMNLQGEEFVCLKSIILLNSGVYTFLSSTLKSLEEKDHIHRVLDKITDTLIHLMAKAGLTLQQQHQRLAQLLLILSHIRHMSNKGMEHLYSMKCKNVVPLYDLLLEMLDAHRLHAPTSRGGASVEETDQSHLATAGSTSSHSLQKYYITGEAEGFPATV
Test: qHTS assay to identify small molecule antagonists of the estrogen receptor alpha (ER-alpha) signaling pathway using the BG1 cell line in the presence of 0.1 nM 17-beta-estradiol (AID 1259244); note: nearly all actives have a fitted effect of over 50% in size; note: potency is the fitted concentration of half-maximal effect
Conditions: VM7Luc4E2 (BG1) ERE-luciferase, antagonist mode, 0.1 nM E2, 22 h; series mostly up to 92.4 µM
Method in brief: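 VM7Luc4E2 cells (endogenous full-length ER-alpha, stable 4xERE-luciferase) were grown 5 days in phenol red-free medium with charcoal-stripped FBS, then exposed 22 h at 37C to compounds plus 0.1 nM (final) 17beta-estradiol; ONE-Glo luminescence read-out.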
In the case of `CC(=O)[C@H]1CC[C@H]2[C@@H]3CC[C@H]4C[C@](C)(O)CC[C@]4(C)[C@H]3CC[C@]12C`, the Potency is reported as “inactive”.
With `CCBr` the Potency was “inactive”.
For `COc1nn(CSP(=S)(OC)OC)c(=O)s1`, the Potency was “inactive”.
With `CN(N=O)c1ccc([N+](=O)[O-])cc1` the Potency was “inactive”.
For `O=C(O)COc1ccc(Cl)cc1`, the Potency was “inactive”.
For `CN1C(=O)C(O)N=C(c2ccccc2)c2cc(Cl)ccc21` (configuration not stated), the Potency was 56.4 µM (active).
Work on `CO[C@@H]1[C@H](OC(=O)NC(=O)CCl)CC[C@]2(CO2)[C@H]1[C@@]1(C)O[C@@H]1CC=C(C)C` yielded an activity change, negative = inhibition of -0.212% [at 19 µM].
With `CCCCNP(N)(N)=S` the Potency was “inactive”.
In the case of `OCCCBr`, the Potency is reported as “inactive”.
In the case of `Cl/C=C\C[N+]12CN3CN(CN(C3)C1)C2`, the Potency is reported as “inactive”.
For `CCOP(=S)(OCC)Oc1cc(Cl)c(Br)cc1Cl`, the Potency was “inactive”.

System: not listed separately
Test: qHTS assay to identify small molecule phospholipidosis (PLD) inducers (AID 1259344; active = well fitted curve in the direction sought with a large enough effect; an effect the other way counts as inactive or inconclusive)
Conditions: HepG2 phospholipidosis, LipidTOX Red imaging, 24 h; series mostly up to 38.3 µM
Method in brief: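 HepG2 cells grown on collagen I take up LipidTOX Red while exposed to compound for 24 h; after fixation they are imaged at 20x and pit metrics are extracted.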
Compound `CC[C@H]1C[C@H]2[C@@H]3CCC4=CC(=O)CC[C@@H]4[C@H]3CC[C@]2(C)[C@H]1O` has a PLD induction of 1.62% [at 7.66 µM].
In the case of `O=C1NCN(c2ccccc2)C12CCN(CCCOc1ccc(F)cc1)CC2`, the outcome is reported as “inactive”.
In the case of `O=[N+]([O-])c1ccc(F)c([N+](=O)[O-])c1`, the outcome is reported as “inactive”.
In the case of `CCOP(=O)(OCC)O/C(=C/Cl)c1ccc(Cl)cc1Cl`, the outcome is reported as “inactive”.
In the case of `ClC=C(Cl)Cl`, the outcome is reported as “inactive”.
For `COCCOCCO`, the outcome was “inactive”.
For `Clc1ccc(C(OCCN2CCCCC2)c2ccccc2)cc1` (configuration not stated), the outcome was “inactive”.
In the case of `CC(=O)[C@H]1CC[C@H]2[C@@H]3CC[C@H]4C[C@](C)(O)CC[C@]4(C)[C@H]3CC[C@]12C`, the outcome is reported as “inactive”.
In the case of `COc1nn(CSP(=S)(OC)OC)c(=O)s1`, the outcome is reported as “inactive”.
In the case of `CN1C(=O)C(O)N=C(c2ccccc2)c2cc(Cl)ccc21` (configuration not stated), the outcome is reported as “inactive”.
For `OCCCBr`, the outcome was “inactive”.

System: not listed separately
Test: qHTS assay to identify small molecule HDAC inhibitors (AID 1259364); note: nearly all actives have a fitted effect of over 45% in size; note: potency is the fitted concentration of half-maximal effect; for activity change, negative = inhibition: top concentration of the series differs between compounds
Conditions: HCT-116 HDAC-Glo I/II luminescence, 2 h; series mostly up to 92.4 µM
Method in brief: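 Wild-type HCT-116 cells were plated overnight, exposed to compounds for 2 h at 37 °C, then given HDAC-Glo class I/II luminogenic reagent for 30 min at room temperature before luminescence was read.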
For `O=C(NCc1cccnc1)Nc1ccc([N+](=O)[O-])cc1`, the Potency was “inactive”.
In the case of `CC[C@H]1C[C@H]2[C@@H]3CCC4=CC(=O)CC[C@@H]4[C@H]3CC[C@]2(C)[C@H]1O`, the Potency is reported as “inactive”.
With `O=C(CBr)Nc1ccc(Cl)cc1C(=O)c1ccccc1F` the Potency was “inactive”.
In the case of `ClCC(Br)CBr` (configuration not stated), the Potency is reported as “inactive”.
In the case of `COc1c(C(C)(C)C)cc([N+](=O)[O-])c(C)c1[N+](=O)[O-]`, the Potency is reported as “inactive”.
With `c1ccoc1` the Potency was “inactive”.
With `CCCC(=O)Cl` the Potency was “inactive”.
In the case of `Nc1nc(=S)[nH][nH]1`, the Potency is reported as “inactive”.
With `Brc1ccc(Oc2ccccc2)cc1` the Potency was “inactive”.
With `O=C1NCN(c2ccccc2)C12CCN(CCCOc1ccc(F)cc1)CC2` the Potency was “inactive”.
In the case of `O=[N+]([O-])c1ccc(F)c([N+](=O)[O-])c1`, the Potency is reported as 12.3 µM (active).
For `CCOP(=O)(OCC)O/C(=C/Cl)c1ccc(Cl)cc1Cl`, the Potency was “inactive”.
With `CCOP(=S)(OCC)SCSCC` the Potency was “inactive”.
In the case of `ClC=C(Cl)Cl`, the Potency is reported as “inactive”.
For `COC(N)=O`, the Potency was “inactive”.
With `CCC(Cl)CCl` (configuration not stated) the Potency was “inactive”.
For `CCCN(CCCl)c1c([N+](=O)[O-])cc(C(F)(F)F)cc1[N+](=O)[O-]`, the Potency was “inactive”.
With `Cn1cc[n+](C)c1` (tested in a mixture with another compound) the Potency was “inactive”.
In the case of `C=CC(C)=O`, the Potency is reported as “inactive”.
For `O=C(NC(=O)c1c(F)cccc1F)Nc1ccc(OC(F)(F)C(F)OC(F)(F)F)c(Cl)c1` (configuration not stated), the Potency was “inactive”.
With `COc1cc(Cl)c(OC)cc1Cl` the Potency was “inactive”.
In the case of `COCCOCCO`, the Potency is reported as “inactive”.
In the case of `Clc1ccc(C(OCCN2CCCCC2)c2ccccc2)cc1` (configuration not stated), the Potency is reported as “inactive”.
In the case of `CCOP(=S)(Oc1ccc([N+](=O)[O-])cc1)c1ccccc1` (configuration not stated), the Potency is reported as “inactive”.
In the case of `CC(=O)[C@H]1CC[C@H]2[C@@H]3CC[C@H]4C[C@](C)(O)CC[C@]4(C)[C@H]3CC[C@]12C`, the Potency is reported as “inactive”.
In the case of `CCBr`, the Potency is reported as “inactive”.
With `COc1nn(CSP(=S)(OC)OC)c(=O)s1` the Potency was “inactive”.
In the case of `CN(N=O)c1ccc([N+](=O)[O-])cc1`, the Potency is reported as “inactive”.
For `O=C(O)COc1ccc(Cl)cc1`, the Potency was “inactive”.
For `CN1C(=O)C(O)N=C(c2ccccc2)c2cc(Cl)ccc21` (configuration not stated), the Potency was “inactive”.
`CO[C@@H]1[C@H](OC(=O)NC(=O)CCl)CC[C@]2(CO2)[C@H]1[C@@]1(C)O[C@@H]1CC=C(C)C` showed an activity change, negative = inhibition of -1.01% [at 19 µM].
In the case of `CCCCNP(N)(N)=S`, the Potency is reported as “inactive”.
In the case of `OCCCBr`, the Potency is reported as “inactive”.
In the case of `Cl/C=C\C[N+]12CN3CN(CN(C3)C1)C2`, the Potency is reported as “inactive”.
In the case of `CCOP(=S)(OCC)Oc1cc(Cl)c(Br)cc1Cl`, the Potency is reported as “inactive”.

System: not listed separately
Test: qHTS assay to identify small molecule HDAC inhibitors - cell viability counter screen (AID 1259365); note: nearly all actives have a fitted effect of over 50% in size
Conditions: HCT-116 viability, CellTiter-Glo ATP luminescence, 2 h; series mostly up to 92.4 µM
Method in brief: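 Viability readout: CellTiter-Glo luminescence. Wild-type HCT-116 cells, 2hr compound treatment following overnight attachment at 37 C.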
In the case of `O=C(NCc1cccnc1)Nc1ccc([N+](=O)[O-])cc1`, the Potency is reported as “inactive”.
For `CC[C@H]1C[C@H]2[C@@H]3CCC4=CC(=O)CC[C@@H]4[C@H]3CC[C@]2(C)[C@H]1O`, the Potency was “inactive”.
In the case of `O=C(CBr)Nc1ccc(Cl)cc1C(=O)c1ccccc1F`, the Potency is reported as “inactive”.
For `ClCC(Br)CBr` (configuration not stated), the Potency was “inactive”.
For `COc1c(C(C)(C)C)cc([N+](=O)[O-])c(C)c1[N+](=O)[O-]`, the Potency was “inactive”.
In the case of `c1ccoc1`, the Potency is reported as “inactive”.
For `CCCC(=O)Cl`, the Potency was “inactive”.
For `Nc1nc(=S)[nH][nH]1`, the Potency was “inactive”.
In the case of `Brc1ccc(Oc2ccccc2)cc1`, the Potency is reported as “inactive”.
In the case of `O=C1NCN(c2ccccc2)C12CCN(CCCOc1ccc(F)cc1)CC2`, the Potency is reported as “inactive”.
For `O=[N+]([O-])c1ccc(F)c([N+](=O)[O-])c1`, the Potency was “inactive”.
With `CCOP(=O)(OCC)O/C(=C/Cl)c1ccc(Cl)cc1Cl` the Potency was “inactive”.
For `CCOP(=S)(OCC)SCSCC`, the Potency was “inactive”.
For `ClC=C(Cl)Cl`, the Potency was “inactive”.
With `COC(N)=O` the Potency was “inactive”.
For `CCC(Cl)CCl` (configuration not stated), the Potency was “inactive”.
For `CCCN(CCCl)c1c([N+](=O)[O-])cc(C(F)(F)F)cc1[N+](=O)[O-]`, the Potency was “inactive”.
In the case of `Cn1cc[n+](C)c1` (tested in a mixture with another compound), the Potency is reported as “inactive”.
For `C=CC(C)=O`, the Potency was “inactive”.
In the case of `O=C(NC(=O)c1c(F)cccc1F)Nc1ccc(OC(F)(F)C(F)OC(F)(F)F)c(Cl)c1` (configuration not stated), the Potency is reported as “inactive”.
With `COc1cc(Cl)c(OC)cc1Cl` the Potency was “inactive”.
With `COCCOCCO` the Potency was “inactive”.
For `Clc1ccc(C(OCCN2CCCCC2)c2ccccc2)cc1` (configuration not stated), the Potency was “inactive”.
For `CCOP(=S)(Oc1ccc([N+](=O)[O-])cc1)c1ccccc1` (configuration not stated), the Potency was “inactive”.
For `CC(=O)[C@H]1CC[C@H]2[C@@H]3CC[C@H]4C[C@](C)(O)CC[C@]4(C)[C@H]3CC[C@]12C`, the Potency was “inactive”.
In the case of `CCBr`, the Potency is reported as “inactive”.
In the case of `COc1nn(CSP(=S)(OC)OC)c(=O)s1`, the Potency is reported as “inactive”.
With `CN(N=O)c1ccc([N+](=O)[O-])cc1` the Potency was “inactive”.
For `O=C(O)COc1ccc(Cl)cc1`, the Potency was “inactive”.
In the case of `CN1C(=O)C(O)N=C(c2ccccc2)c2cc(Cl)ccc21` (configuration not stated), the Potency is reported as “inactive”.
Work on `CO[C@@H]1[C@H](OC(=O)NC(=O)CCl)CC[C@]2(CO2)[C@H]1[C@@]1(C)O[C@@H]1CC=C(C)C` yielded an activity change, negative = cytotoxicity of 12.9% [at 19 µM].
With `CCCCNP(N)(N)=S` the Potency was “inactive”.
With `OCCCBr` the Potency was “inactive”.
For `Cl/C=C\C[N+]12CN3CN(CN(C3)C1)C2`, the Potency was “inactive”.
In the case of `CCOP(=S)(OCC)Oc1cc(Cl)c(Br)cc1Cl`, the Potency is reported as “inactive”.
